Measured values taken from the supplement of paper PMC3545927.
The other results are listed elsewhere or left out. The hit rate among all sequences tested is not known here.

Molecular target: furin, P09958
Assay: furin cleavage Z-score vs untreated control; higher = more cleavage, active = 3.5 or more, inactive = 1 or less, 8 variable residues between constant flanks
In short: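 Read counts from sequencing released DNA gave abundance for each bead-bound 8-mer peptide–cDNA fusion cut by purified furin over 7.5, 15 or 30 min. The cleavage Z-score compares log counts with furin-free reactions after lowess adjustment and median absolute deviation scaling.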
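Further: purified furin at 1:10 enzyme:substrate in 50 mM HEPES pH 7.5.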

Sequence of furin, P09958 (P09958 whole entry): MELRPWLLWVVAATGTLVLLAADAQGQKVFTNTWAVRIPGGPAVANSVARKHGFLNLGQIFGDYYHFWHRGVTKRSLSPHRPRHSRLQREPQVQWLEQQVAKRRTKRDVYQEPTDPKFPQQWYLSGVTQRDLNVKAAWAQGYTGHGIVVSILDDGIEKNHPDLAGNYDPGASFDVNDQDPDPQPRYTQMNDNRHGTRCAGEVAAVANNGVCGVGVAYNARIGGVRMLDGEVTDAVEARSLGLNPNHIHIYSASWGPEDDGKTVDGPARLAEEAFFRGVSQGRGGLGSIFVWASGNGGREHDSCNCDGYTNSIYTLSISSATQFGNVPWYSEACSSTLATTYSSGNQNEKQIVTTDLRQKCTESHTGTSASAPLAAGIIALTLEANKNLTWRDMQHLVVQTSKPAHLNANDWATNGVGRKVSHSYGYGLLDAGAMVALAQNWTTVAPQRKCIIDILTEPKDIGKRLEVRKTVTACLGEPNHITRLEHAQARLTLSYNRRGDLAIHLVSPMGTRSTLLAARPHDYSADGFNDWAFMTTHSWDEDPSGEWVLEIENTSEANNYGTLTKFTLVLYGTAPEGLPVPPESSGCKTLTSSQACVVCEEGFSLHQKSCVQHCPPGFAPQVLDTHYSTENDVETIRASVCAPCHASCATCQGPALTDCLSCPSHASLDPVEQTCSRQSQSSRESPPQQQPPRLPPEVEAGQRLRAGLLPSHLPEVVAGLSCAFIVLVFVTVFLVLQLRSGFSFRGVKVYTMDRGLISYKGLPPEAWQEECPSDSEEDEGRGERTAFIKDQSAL

Sequence	furin cleavage Z-score (7.5 min)	furin cleavage Z-score (15 min)	furin cleavage Z-score (30 min)
CAEVPCHSPSAGNASASA [HC2377]	-0.25 (inactive)	-0.38 (inactive)	1.09
CAEVFCHRPSAGNASASA [HC2347]	-0.391 (inactive)	-1 (inactive)	0.51 (inactive)
CAHLQRQKRDAGNASASA [FS-440]	6.68 (active)	7.1 (active)	5.53 (active)
CAILRRHKRDAGNASASA [FS-1214]	10.7 (active)	10.2 (active)	7.94 (active)
CAPKRRQKRDAGNASASA [FS-1048]	13.5 (active)	14.7 (active)	10 (active)
CAILRRHVGPAGNASASA [HC1111]	0.0974 (inactive)	-0.838 (inactive)	0.671 (inactive)
CAQHSVRKRDAGNASASA [FS-1150]	11.7 (active)	12.2 (active)	10.4 (active)
CAHWSVTKRDAGNASASA [FS-336]	0.168 (inactive)	0.304 (inactive)	0.862 (inactive)
CAVVCCSNSYAGNASASA [HC2061]	0.77 (inactive)	-0.0199 (inactive)	0.92 (inactive)
CALVPCHRPSAGNASASA [HC2305]	0.746 (inactive)	0.178 (inactive)	0.32 (inactive)
CAEIVVCCSMAGNASASA [HC2124]	0.157 (inactive)	-0.897 (inactive)	0.583 (inactive)
CAQCCDLDPQAGNASASA [HC1491]	0.144 (inactive)	0.912 (inactive)	-0.252 (inactive)
CAMEECSQCLAGNASASA [HC1760]	-0.273 (inactive)	-0.494 (inactive)	0.638 (inactive)
CAEVVFSTWVAGNASASA [HC126]	1.73	-1.1 (inactive)	-0.791 (inactive)
CATDSRTNRDAGNASASA [FS-1422]	-1.07 (inactive)	-0.239 (inactive)	1.78
CAGLRRRKRDAGNASASA [FS-930]	12.2 (active)	10.2 (active)	8.8 (active)
CAISPRQKRDAGNASASA [FS-542]	12.4 (active)	12.3 (active)	9.21 (active)
CATHRRQKRDAGNASASA [FS-1092]	3.98 (active)	2.56	2.3
CATSSEPAPSAGNASASA [HC1344]	-0.191 (inactive)	-1.38 (inactive)	-0.0397 (inactive)
CATSSRNARNAGNASASA [FS-571]	3.05	4.2 (active)	5.2 (active)
CATTPCSGDWAGNASASA [HC1911]	1.59	-1.02 (inactive)	0.621 (inactive)
CAEVGTSTWVAGNASASA [HC2196]	0.089 (inactive)	1.37	0.992 (inactive)
CAEVVTSTWSAGNASASA [HC2257]	0.148 (inactive)	-0.0297 (inactive)	0.967 (inactive)

Sequence	furin cleavage Z-score (7.5 min)	furin cleavage Z-score (15 min)	furin cleavage Z-score (30 min)
CASTPCSEHLAGNASASA [HC2532]	1.63	0.136 (inactive)	-0.509 (inactive)
CAVEFLVQAWAGNASASA [HC1471]	-1.03 (inactive)	-0.538 (inactive)	0.302 (inactive)
CALEDNVTPIAGNASASA [HC1434]	-0.871 (inactive)	-0.336 (inactive)	-2.15 (inactive)
CAADLEVVTSAGNASASA [HC986]	0.0893 (inactive)	-0.606 (inactive)	-0.099 (inactive)
CAIITRWKRDAGNASASA [FS-1013]	11.5 (active)	11.3 (active)	8.16 (active)
CARPSRVARDAGNASASA [FS-1565]	13.5 (active)	13.3 (active)	9.92 (active)
CATSSRRKRDAGNASASA [FS-630]	11 (active)	10.2 (active)	7.47 (active)
CARPSRPWRDAGNASASA [FS-1479]	-0.109 (inactive)	1.22	0.811 (inactive)
CATSNSLKRDAGNASASA [FS-885]	-0.606 (inactive)	0.0826 (inactive)	-0.0438 (inactive)
CARPSRQIHKAGNASASA [FS-2286]	1.18	-0.223 (inactive)	1.59
CAYDSMKKRDAGNASASA [FS-389]	0.389 (inactive)	0.234 (inactive)	0.576 (inactive)
CATSSRSARKAGNASASA [FS-1617]	-0.831 (inactive)	2.68	0.36 (inactive)
CAQYLAGLSTAGNASASA [HC1047]	-0.145 (inactive)	1	1.23
CARKKKAWIYAGNASASA [FS-2559]	0.615 (inactive)	-1.67 (inactive)	-1.6 (inactive)
CAVGCCSMSYAGNASASA [HC2016]	-0.196 (inactive)	-0.437 (inactive)	1.21
CAQSPRSFQKAGNASASA [TR4]	-0.296 (inactive)	-2.07 (inactive)	-0.29 (inactive)
CALMGYIPLVAGNASASA [HC227]	0.341 (inactive)	2.34	-0.327 (inactive)
CAMEICSQHLAGNASASA [HC1704]	0.947 (inactive)	2.02	0.46 (inactive)
CARRHRRPRRAGNASASA [FS-1074]	5.28 (active)	6.77 (active)	6.21 (active)
CARAERAARFAGNASASA [FS-185]	0.624 (inactive)	2.79	2.55
CARAERRPRRAGNASASA [FS-1059]	8.38 (active)	9.79 (active)	8.17 (active)
CARRHRTYRWAGNASASA [FS-864]	7.43 (active)	9.85 (active)	11.3 (active)
CARRHRKKKRAGNASASA [FS-918]	0.00638 (inactive)	0.147 (inactive)	0.539 (inactive)
